Source: PubChem (National Center for Advancing Translational Sciences (NCATS))
Hits are enriched below; roughly 0.81% of the tested compounds scored in any of these assays.
TRPML1 ag: qHTS for Agonists of the Human Mucolipin Transient Receptor Potential 1 (TRPML1); Mucolipin-1 (Homo sapiens), Q9GZU1; TRPML1-expressing cells, Ca2+ dye fluorescence, FDSS; AID 624414, 2012; activation, % (no concentration beside the values); actives 0.12% (n = 410,000); in the data active = activation above about 50%; inconclusive = mostly about 30% to 49%; also: 0% is about no effect
Target sequence (Q9GZU1 whole entry, looked up): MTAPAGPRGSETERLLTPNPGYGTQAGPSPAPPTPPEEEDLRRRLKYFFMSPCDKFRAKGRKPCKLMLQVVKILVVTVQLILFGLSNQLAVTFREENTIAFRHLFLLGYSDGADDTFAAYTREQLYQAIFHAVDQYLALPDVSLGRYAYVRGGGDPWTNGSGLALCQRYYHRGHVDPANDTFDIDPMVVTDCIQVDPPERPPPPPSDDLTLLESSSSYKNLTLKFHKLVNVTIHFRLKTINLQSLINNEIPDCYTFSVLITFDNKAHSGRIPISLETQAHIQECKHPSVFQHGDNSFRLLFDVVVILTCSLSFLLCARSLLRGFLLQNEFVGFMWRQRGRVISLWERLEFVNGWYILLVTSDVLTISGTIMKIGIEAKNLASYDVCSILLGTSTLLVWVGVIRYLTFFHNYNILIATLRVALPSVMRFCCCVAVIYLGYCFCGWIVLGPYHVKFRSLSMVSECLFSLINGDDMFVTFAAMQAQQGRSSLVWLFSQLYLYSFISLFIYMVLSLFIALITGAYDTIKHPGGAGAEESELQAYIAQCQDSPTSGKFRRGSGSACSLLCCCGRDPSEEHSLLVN
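TRPML1-DL cells, Tet-induced overnight (~16 h, 37 degrees C), loaded 45-90 min at room temperature with Ca8 no-wash calcium dye plus quencher. FDSS fluorescence: 10 s baseline, compound pin-transfer, 110 s agonist read, then EC80 54-4 (4uM final) and 110 s antagonist read.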
TRHR ag: qHTS for Small Molecule Agonists and Allosteric Enhancers of Human TRH Receptor: Primary Screen for Agonists; activation, % at 2 µM; AID 493084, 2011; actives 0.18% (n = 360,000); TRHR cells, calcium flux fluo-8, FDSS agonist mode; in the data active = activation above about 30%; also: 0% is about no effect
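Agonist-mode FDSS calcium read (Ex 480/Em 530, 1 s cycles) in 1536-well TRHR cells with fluo-8 dye, after 10-cycle baseline and 23 nL compound addition; TRH at EC20 (10 nM final) added afterwards for the enhancer phase.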
TRPML1 blocker: qHTS for Inhibitors of the Human Mucolipin Transient Receptor Potential 1 (TRPML1); TRPML1-inducible cells, Ca2+ dye fluorescence, FDSS; active compounds read low; inhibition of EC80 agonist-evoked calcium signal; AID 624415, 2012; Mucolipin-1 (Homo sapiens), Q9GZU1; actives 0.02% (n = 390,000); activity change, negative = inhibition, % (test concentration not listed); in the data active = activity change below about -50%; inconclusive = between about -30% and that limit;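 also: stimulus is agonist 54-4 at its EC80 concentration; % is scaled to controls: 0 for no effect and ±100 for the full control effect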
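TRPML1-DL cells, Tet-induced overnight (~16 h, 37 °C) at 1,500 cells/well, were loaded with Ca8 no-wash dye plus quencher for 45-90 min at room temperature. Compounds were pinned during FDSS kinetic reading; agonist 54-4 at EC80 (4 uM final) then added.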
TRHR enhancer: qHTS for Small Molecule Agonists and Allosteric Enhancers of Human TRH Receptor: Primary Screen for Enhancers; Thyrotropin-releasing hormone receptor (Homo sapiens), P34981; TRHR cells, fluo-8 calcium fluorescence, EC20 TRH enhancement; enhancement, % at 2 µM; actives 0.66% (n = 360,000); AID 493056, 2011; in the data active = enhancement above about 30%; also: 0% is about no effect
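Enhancer read-out: after compound pinning and an initial kinetic agonist-mode read, an EC20 of TRH (10 nM final) was injected and fluo-8 calcium signal (Ex 480/Em 530) followed at 1 s/cycle for 100 cycles in TRHR-expressing cells.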
An asterisk follows results filed as active; ? = inconclusive; . = no result shown; ! = not active in a repeat.

SMILES | TRPML1 ag | TRHR ag | TRPML1 blocker | TRHR enhancer
Cc1cccc2[nH]cc(/C=C3/C=Nc4ccccc43)c12 | 10 | . | . | .
O=c1[nH]cnc2n[nH]nc12 | 0 | . | . | .
CNC(=O)c1cc2cc(OC)ccc2oc1=O | 0 | 1 | -8 | 0
COc1ccccc1NC(=O)c1ccc2ccccc2c1 | . | 1 | . | -1
CC(C)(C)c1ccc(C(=O)C[n+]2ccccc2Cl)cc1 | 0 | . | . | .
CNc1ccc2c3c(cccc13)C(=O)N(C)C2=O | 78* | 262* | -13 | 47*
COc1ccc(C2C(C(C)=O)=C(C)N=c3s/c(=C\c4cc(C)n(C)c4C)c(=O)n32)c(OC)c1 (stereo not given) | 29 | 53* | 10 | 10
Fc1ccc(Nc2c(-c3ccco3)nc3ccccn23)cc1 | -1 | 0 | -11 | 31*!
CCS(=O)(=O)CCn1c([N+](=O)[O-])cnc1C | -1 | 0 | 8 | 37*
COCCCNC(=O)C1CCN(c2nc(C)cc(C)n2)CC1 | 0 | 1 | 15 | 36*
O=C(Nc1nnc(-c2ccccc2Cl)o1)c1nc2ccccc2s1 | 65* | 19 | 2 | -10
COc1ccc(Cn2ncc3c4sc(C)cc4n(C)c3c2=O)cc1 | . | -2 | . | 5
Cc1cc(Cl)ccc1OCC(=O)Nc1ccccc1N1CCOCC1 | 75* | 0 | -12 | 10
CC12CCC(C(=O)N(c3ccc(Cl)cc3)C1=O)C2(C)C (stereo not given) | -1 | 0 | -2 | -3
CC(C)CCOCC(=O)Oc1ccccc1C(=O)O | -1 | 0 | -7 | 30*
CCN1CCN(c2c(/C=C3\SC(=S)N(Cc4ccco4)C3=O)c(C)c(C#N)c(=O)n2C)CC1 | ? | -1 | 2 | 32*
Cn1cccc1/C=N\NC(=O)C1COc2ccccc2O1 (stereo not given) | 85* | 0 | -7 | -5
CCc1nn(C(CC)C(=O)NCc2ccc(OC)c(OC)c2)c(=O)c2cc3oc(C)cc3n12 (stereo not given) | 0 | -2 | -9 | 41*
c1ccc(Cn2nnc3c(N4CCC5(CC4)OCCO5)ncnc32)cc1 | 1 | 0 | -7 | -2
O=C(NCc1ccccc1)C(=O)Nc1nccs1 | 0 | 0 | -16 | 34*
CCCCCCc1cc2cc(-c3cn4c(n3)sc3cc(OC)ccc34)c(=O)oc2cc1O | 3 | 2 | -71* | 3
CCOC(=O)N1CCN(C(=O)c2oc3ccc(S(=O)(=O)N4CCOCC4)cc3c2C)CC1 | -1 | -1 | -8 | 34*
CC1C/C(=N/O)C(C)CN1 (stereo not given) | 0 | 1 | 2 | 34*
CN(C)c1ccc(/C=C/c2sc3ccccc3[n+]2CCCCI)cc1 | 0 | . | . | .
Cc1ccc(NC(=O)c2ccc3c(=O)n4c(nc3c2)CCCCC4)cc1F | 0 | 0 | -4 | -2
SMILES | TRPML1 ag | TRHR ag | TRPML1 blocker | TRHR enhancer
COc1ccc(OCCOCCOc2ccc(C)cc2[N+](=O)[O-])cc1 | 0 | 0 | -3 | -1
CC(NC(=O)[C@H](Cc1c[nH]c2ccccc12)NC(=O)[C@@H]1Cc2ccccc2CN1)c1ccccc1 (stereo not given in full) | -1 | 0 | 18 | 30*
CC(C)(C)OC(=O)Cc1nnc(CNC(=O)c2ccccc2)s1 | . | -1 | . | -2
O=C(/C=C/c1ccco1)NC(=S)Nc1cccc([N+](=O)[O-])c1 | 0 | -1 | 13 | 32*
Cc1ccc(C)n1CCN1CCN(CC(=O)Nc2cc(C(F)(F)F)ccc2Cl)CC1 | . | 0 | . | 55*
COc1ccc(-n2cc(-c3ccccc3)c3c(NCCc4ccc(OC)c(OC)c4)ncnc32)cc1 | 1 | 1 | -9 | -6
CC(C)(C)n1ncc2c(=O)n(Cc3ccc(F)c(C(F)(F)F)c3)cnc21 | 1 | . | 4 | .
Cc1ccc(-n2ncc3c(N4CCC(C(N)=O)CC4)ncnc32)c(C)c1 | 0 | 0 | 3 | 15
C=CCN1[C@@H](C(C)C)COCCS1(=O)=O | -1 | . | . | .
Cc1ccc(OCC(=O)c2cc(C)n(Cc3cccs3)c2C)c([N+](=O)[O-])n1 | 0 | 0 | -12 | 39*
